# DENV2 CPE rescue – inhibitors of DENV2 cytopathic effect, primary screen, cell-based, plate reader, single concentration; AID 651640, 2012; CPE inhibition, % at 9.99 µM; DENV2-infected cells, cytopathic effect rescue; 1.7% of 350,000 active; in the data active = CPE inhibition above about 20%, passing the limit was not always enough; inconclusive = no clear call, values can overlap the other calls; tested in BHK-21 cells;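 note: 0% = median of neutral control wells and 100% = median of positive control wells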
# Ecoli rRNA inh – reduced GFP signal of wild-type E. coli, primary screen, bacterial rRNA inhibitor project, GFP/RFP fluorescence, OD600, single point; E. coli WT GFP vs humanized-ribosome RFP mutants, 24 h; stronger effect = lower value; DMSO median 0, no signal -100; GFP signal change (wild-type ribosome), % (no concentration beside the values); 1.6% of 350,000 active; AID 720706, 2013;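 active = significant combined selectivity score with lowered wild-type GFP, culture density cut under 30%, mutant RFP and density less affected; inactive = any of these conditions unmet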
# CaV13 FRET inh – Disruptors of the CACNA1D IQ motif to Ca2+-dependent inactivation inhibitor domain association, primary screening, Förster resonance energy transfer in intact living … | 0.098% of 340,000 active | AID 743397 | HEK cells, CFP/YFP FRET ICDI-IQ, plate reader, 10 min; percent FRET-ratio fall versus neutral wells | inhibition, % at 12.3 µM;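 active = mean replicate inhibition of at least 30% and at least 1% of replicates passing that level; inconclusive = only one of the two criteria is met; inactive = neither criterion is met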;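 note: 0% = median of the neutral control wells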
# ERAP1 inh – human ERAP1 aminopeptidase inhibitors, primary screen, biochemical, single point, plate reader | Endoplasmic reticulum aminopeptidase 1 (Homo sapiens), Q9NZ08 | recombinant ERAP1, Leu-AMC fluorescence, 60 min | inhibition, % at 10.7 µM | 0.15% of 340,000 active | AID 652197, 2013;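 active = mean replicate inhibition of at least 30%, or all replicates individually reaching that 30% level; inactive = mean below 30% and not every replicate reaching it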;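 note: 0% = neutral control wells and 100% = L-leucinethiol positive control wells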
# GSIS activator – GLuc luminescence reporter in INS-1E cells, primary screen for activators of glucose-dependent secretion of insulin. INS-1E GLuc reporter insulin secretion, 2-3 h. activation, % at 16.6 µM. 0.61% of 370,000 active;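 active = lowest replicate activation of at least 40%, so every replicate reaches that level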;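 note: 0% = median of neutral control wells and 100% = median of IBMX positive control wells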
# PGC1a acetyl inh – inhibitors of PGC1a acetylation signal, primary screen, cell-based, U2OS, AlphaScreen, inhibitor mode; inhibition, % at 15.6 µM; 0.17% of 350,000 active; AlphaScreen anti-acetyl-lysine; with virally co-expressed GCN5 acetyltransferase;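 active = every replicate shows inhibition of at least 40%; inconclusive = mean inhibition at least 40% but some replicate below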;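 note: 0% = neutral control wells and 100% = positive control wells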
# Numbers without * were called inactive; ? = inconclusive; · = no result shown. This is a sample that favours compounds with a hit; in the whole collection about 3.2% have one here.
SMILES,DENV2 CPE rescue,Ecoli rRNA inh,CaV13 FRET inh,ERAP1 inh,GSIS activator,PGC1a acetyl inh
Cc1nc2cc(Cl)c(Cl)cc2n1CCCO,12,-22*,-4,-1,-1,6
CO[C@H]1CN(C)C(=O)c2ccc(NS(C)(=O)=O)cc2OC[C@@H](C)NC[C@@H]1C,6,1,·,-1,-8,-13
N#C/C(=C\c1ccco1)C(=O)Nc1cccc2ncccc12,19,2,41*,-2,8,·
COc1ccccc1CNC(=O)C[C@@H]1CC[C@H]2[C@H](COc3ccc(NC(=O)Nc4ccc(F)c(F)c4)cc3C(=O)N2C)O1,-5,-7,·,-1,-4,4
CC1=C(C(=O)OC2CCCCCCC2)C(c2ccc(O)cc2)NC(=O)N1 (stereo not given),-6,-43*,-8,1,12,1
COc1ccc(C(=O)NNC(=O)Cc2ccc(Cl)cc2)cc1,1,0,8,·,8,·
COc1cc(C)ccc1OCc1cc(C(=O)N2CCCCCC2)no1,5,-26*,-14,-4,-1,4
O=C(C[C@@H]1CC[C@@H]2[C@H](COC[C@H](O)CN2C(=O)c2ccc(F)cc2)O1)Nc1nccs1,-7,0,·,0,11,0
COc1ccccc1-c1ccc([C@@H]2C[C@H]3[C@H](CON3C)CN2C(=O)c2ccc(-c3ccccc3)cc2)cc1,38*,8,-5,8,-8,-2
N#C[C@H]1[C@@H](c2ccc(C3=CCCC3)cc2)[C@@H](CO)N1C(=O)C1CCCC1,72*,2,·,3,2,-3
CO[C@H]1CN(C)C(=O)c2cc(NC(=O)NC3CCCC3)ccc2OC[C@H](C)N(CC2CC2)C[C@H]1C,·,3,·,·,-8,·
CCOCc1c(C(=O)Nc2ccc(OC)nc2)oc2ccccc12,8,-5,-5,55*,9,-10
C[C@@H]1CN([C@@H](C)CO)C(=O)c2cc(C#CC3CCCCC3)cnc2O[C@H]1CN(C)Cc1ccncc1,-2,-10,·,-2,-9,-9
Cc1onc(-c2ccccc2)c1C(=O)NN=Cc1cc(Cl)cc(Cl)c1O,-6,·,-16,-18,-1,·
COc1ccc(NC(=O)N(C)C[C@@H]2OCCCC[C@@H](C)Oc3ccc(NC(=O)CCC(F)(F)F)cc3C(=O)N([C@H](C)CO)C[C@@H]2C)cc1,1,3,·,0,1,-1
O=C(NC[C@H]1N[C@H](CO)[C@@H]1c1ccc(C2=CCCCC2)cc1)c1cccc(F)c1,10,-63,·,·,-3,-12
CCCCOc1cc(NCc2ccccc2)c2ncn(C(C)C)c2c1,·,2,-5,-1,-21,·
CS(=O)(=O)N1CC2(C1)[C@H](c1ccccc1)[C@H](CO)N2C(=O)c1ccccc1,2,2,·,2,-3,3
CC(=O)Nc1ccc2c(c1)CC(=O)N(C)C[C@@H](C)[C@@H](CN(C)C(=O)NC(C)C)O2,·,3,·,·,2,·
CC1=C(C(=O)N(C)C)CC(CC(=O)NCc2cccc3ccccc23)C(=O)N1CCC1=CCCCC1 (stereo not given),-4,-27*,-17,-4,-25,-15
C[C@@H]1CN([C@@H](C)CO)C(=O)c2cc(NC(=O)Nc3ccc(C(F)(F)F)cc3)ccc2O[C@@H]1CN(C)C,22*,0,·,6,-18,-11
C[C@H](CO)N1C[C@H](C)[C@H](CN(C)S(C)(=O)=O)Oc2ccc(NC(=O)C3CCCCC3)cc2C1=O,-5,0,·,3,15,·
Cc1ccccc1-n1ncc2c1CC(C)(C)CC2NC(=O)CSc1ccncc1 (stereo not given),108*,-4,-4,0,10,1
CN1CCCC1CCNc1ccc2c(=O)c3ccccc3oc2c1 (stereo not given),·,-15,-6,180*,·,·

# Compound activity: PubChem, Broad Institute
